The source of these data is article PMC9838217, “Structure of SALL4 zinc finger domain reveals link between AT-rich DNA binding and Okihiro syndrome”.

What all share (assay): HT-SELEX; high values mean tight binding
Common to all, as to conditions: protein: recombinant; vector His6-GST; dsDNA, one strand shown

One experiment addresses T1, SALL4 ZFC4 WT (HT-SELEX) (Mus musculus, UniProt Q8BX22 870-940).
T1 sequence: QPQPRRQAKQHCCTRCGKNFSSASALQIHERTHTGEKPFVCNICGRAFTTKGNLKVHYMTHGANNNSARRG
Summed up:
(§1)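 DNA from a random library (1.5 µg in the first cycle, 200 ng afterwards) was incubated with purified recombinant mouse SALL4 zinc finger cluster 4, residues 870–940 (1 µg), for 10 min at room temperature in 100 µl buffer: 10 mM Tris–HCl pH 7.5, 50 mM NaCl, poly(dI-dC), DTT. Bound complexes were pulled down on Ni2+ beads, washed and PCR-amplified, and the selection was repeated for up to 6 cycles in triplicate. MiSeq reads were scanned for 6-mers, and binding signal is each canonical k-mer's read fraction as fold change over the initial random library.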

Experiment [1] has as its target T2, SALL4 ZFC4 R900W (HT-SELEX) (Mus musculus, UniProt Q8BX22 870-940, R900W).
T2 sequence: T1 sequence with R31W
Summed up: as §1

Experiment [2] concerns the target T3, SALL4 ZFC4 G921D (HT-SELEX) (Mus musculus, UniProt Q8BX22 870-940, G921D).
T3 sequence: T1 sequence with G52D
The essentials:
as §1

Substitutions are numbered along the chain they refer to.

Consider AAAGAT, for which the results for the binding signal (in the experiment with SALL4 ZFC4 WT (HT-SELEX); in experiment [1]; in experiment [2]) were 2.08 ± 0.0847 fold-change vs cycle 0, 2.1 ± 0.102 fold-change vs cycle 0 and 1.84 ± 0.163 fold-change vs cycle 0, respectively.

As to AAACCT, the binding signal in the experiment with SALL4 ZFC4 WT (HT-SELEX) is 1.23 ± 0.0691 fold-change vs cycle 0; in experiment [2], 1.34 ± 0.0704 fold-change vs cycle 0.

In the case of ACCAAG, the binding signal turned out to be 0.816 ± 0.0198 fold-change vs cycle 0 in the experiment with SALL4 ZFC4 WT (HT-SELEX), 0.935 ± 0.0459 fold-change vs cycle 0 in experiment [1] and 0.983 ± 0.0112 fold-change vs cycle 0 in experiment [2].

AGTTCA: the binding signal with SALL4 ZFC4 WT (HT-SELEX) turned out to be 1.42 ± 0.0499 fold-change vs cycle 0; in experiment [1], 1.55 ± 0.0608 fold-change vs cycle 0; in experiment [2], 1.44 ± 0.0878 fold-change vs cycle 0.

ATAGCA: the binding signal in the experiment with SALL4 ZFC4 WT (HT-SELEX) was determined as 1.2 ± 0.0655 fold-change vs cycle 0; in experiment [2], 1.23 ± 0.0807 fold-change vs cycle 0.

As for CGTTAG, the results for the binding signal (with SALL4 ZFC4 WT (HT-SELEX); in experiment [1]; in experiment [2]) were 0.723 ± 0.0258 fold-change vs cycle 0, 0.82 ± 0.0289 fold-change vs cycle 0 and 0.902 ± 0.0446 fold-change vs cycle 0, respectively.

Take TAAGAA: the figures for the binding signal (with SALL4 ZFC4 WT (HT-SELEX); in experiment [2]) were 2.2 ± 0.0931 fold-change vs cycle 0 and 1.87 ± 0.231 fold-change vs cycle 0, respectively.

Take CCAATA: the binding signal was found to be 1.24 ± 0.0729 fold-change vs cycle 0 with SALL4 ZFC4 WT (HT-SELEX) and 1.22 ± 0.0438 fold-change vs cycle 0 in experiment [2].

For GGATCA, the figures for the binding signal (with SALL4 ZFC4 WT (HT-SELEX); in experiment [1]; in experiment [2]) were 0.841 ± 0.0365 fold-change vs cycle 0, 0.972 ± 0.0131 fold-change vs cycle 0 and 1.03 ± 0.0289 fold-change vs cycle 0, respectively.

With CCTTAC, the binding signal stood at 0.944 ± 0.0541 fold-change vs cycle 0 in the experiment with SALL4 ZFC4 WT (HT-SELEX), 1.06 ± 0.0559 fold-change vs cycle 0 in experiment [1] and 1.04 ± 0.0333 fold-change vs cycle 0 in experiment [2].

On to CGTGGA, for which the binding signal with SALL4 ZFC4 WT (HT-SELEX) came to 0.351 ± 0.0215 fold-change vs cycle 0; in experiment [1], 0.435 ± 0.0211 fold-change vs cycle 0; in experiment [2], 0.54 ± 0.0631 fold-change vs cycle 0.

For GGAAGA, the figures for the binding signal (with SALL4 ZFC4 WT (HT-SELEX); in experiment [2]) were 0.939 ± 0.0256 fold-change vs cycle 0 and 1.12 ± 0.0151 fold-change vs cycle 0, respectively.

Regarding CAGATA, the binding signal was determined as 1.33 ± 0.0697 fold-change vs cycle 0 in the experiment with SALL4 ZFC4 WT (HT-SELEX) and 1.29 ± 0.0843 fold-change vs cycle 0 in experiment [2].

For GCTTTA, the binding signal was 0.998 ± 0.0694 fold-change vs cycle 0 in the experiment with SALL4 ZFC4 WT (HT-SELEX) and 1.11 ± 0.0337 fold-change vs cycle 0 in experiment [2].

With ACCAAT, the binding signal with SALL4 ZFC4 WT (HT-SELEX) is 1.25 ± 0.0373 fold-change vs cycle 0; in experiment [2], 1.33 ± 0.0543 fold-change vs cycle 0.

For AAAACT, the results for the binding signal (with SALL4 ZFC4 WT (HT-SELEX); in experiment [2]) were 1.7 ± 0.107 fold-change vs cycle 0 and 1.57 ± 0.146 fold-change vs cycle 0, respectively.

In the case of ATACCA, the binding signal turned out to be 1.39 ± 0.0502 fold-change vs cycle 0 with SALL4 ZFC4 WT (HT-SELEX) and 1.35 ± 0.0639 fold-change vs cycle 0 in experiment [2].

Regarding ACAAAC, the binding signal with SALL4 ZFC4 WT (HT-SELEX) stood at 1.07 ± 0.057 fold-change vs cycle 0; in experiment [2] it was 1.23 ± 0.0372 fold-change vs cycle 0.

Take CTGGAA: the binding signal in the experiment with SALL4 ZFC4 WT (HT-SELEX) came out at 0.772 ± 0.02 fold-change vs cycle 0; in experiment [1], 0.891 ± 0.0485 fold-change vs cycle 0; in experiment [2], 0.926 ± 0.0429 fold-change vs cycle 0.

For the sequence AGGATG, the binding signal with SALL4 ZFC4 WT (HT-SELEX) came out at 0.903 ± 0.0399 fold-change vs cycle 0; in experiment [2], 1.04 ± 0.0274 fold-change vs cycle 0.

For the sequence AAGAAG, the values for the binding signal (with SALL4 ZFC4 WT (HT-SELEX); in experiment [1]; in experiment [2]) were 1.4 ± 0.0333 fold-change vs cycle 0, 1.63 ± 0.0977 fold-change vs cycle 0 and 1.45 ± 0.147 fold-change vs cycle 0, respectively.

For ATATGG, the binding signal with SALL4 ZFC4 WT (HT-SELEX) was 1.44 ± 0.131 fold-change vs cycle 0; in experiment [1] it was 1.33 ± 0.0761 fold-change vs cycle 0; in experiment [2], 1.28 ± 0.0676 fold-change vs cycle 0.

As to AATACG, the binding signal with SALL4 ZFC4 WT (HT-SELEX) was found to be 1.06 ± 0.0521 fold-change vs cycle 0; in experiment [2], 1.1 ± 0.0362 fold-change vs cycle 0.

Take ACGAAA: the binding signal stood at 1.04 ± 0.0604 fold-change vs cycle 0 in the experiment with SALL4 ZFC4 WT (HT-SELEX) and 1.11 ± 0.0388 fold-change vs cycle 0 in experiment [2].

For CCTACG, the binding signal in the experiment with SALL4 ZFC4 WT (HT-SELEX) came out at 0.357 ± 0.0238 fold-change vs cycle 0; in experiment [1] it was 0.443 ± 0.0174 fold-change vs cycle 0; in experiment [2], 0.524 ± 0.0668 fold-change vs cycle 0.

In the case of CAAATG, the values for the binding signal (with SALL4 ZFC4 WT (HT-SELEX); in experiment [2]) were 1.063 ± 0.0102 fold-change vs cycle 0 and 1.17 ± 0.0276 fold-change vs cycle 0, respectively.

For ATTTGG, the binding signal worked out at 1.02 ± 0.0576 fold-change vs cycle 0 with SALL4 ZFC4 WT (HT-SELEX) and 1.1 ± 0.038 fold-change vs cycle 0 in experiment [2].
